Screens deposited in PubChem BioAssay by The Scripps Research Institute Molecular Screening Center.
Only some compounds are listed: those with a hit (about 4.8% of all), similar ones and a draw of the others.
hcDAF12 agonist: activators of H. contortus DAF-12 nuclear receptor | HEK293 hcDAF-12 lit1-tk-luc reporter, luminescence; 0% DMSO, 100% Δ7-dafachronic acid | activation, % at 6.8 µM | actives 1.4% (n = 370,000) | AID 652067;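 active means activation above the mean of all tested compounds plus 3 SD, cut at about 5.5% in these data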
hgDAF12 agonist: agonists of H. glycines DAF-12 nuclear receptor. HEK293 GAL4-hgDAF12 UAS-luciferase reporter, agonist luminescence; normalized to butyrate control. activation, % at 6.8 µM. actives 1.8% (n = 370,000). AID 687014;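 active means activation above a cutoff set at the mean of all screened compounds plus 3 SD, cut at about 10% in these data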
SMARCA2 act: activators of SMARCA2 function; MG213 cells, MMTV-luciferase reporter, dexamethasone, overnight; AID 652017; activation, % at 9.1 µM; actives 1% (n = 370,000); in the data active means activation above about 7.8%
DAX1 inh-1: inhibitors of human orphan nuclear receptor DAX1 (NR0B1). actives 0.99% (n = 340,000). HEK293 Gal4-DAX1 luciferase reporter, luminescence. P51843. inhibition, % at 6.75 µM;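 active means inhibition above the mean over all tested compounds plus 3 SD, cut at about 4.2% in these data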;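 further: inhibition shows as a rise in luminescence from relieved DAX1 repression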
Target sequence (P51843 207-470 limits assumed): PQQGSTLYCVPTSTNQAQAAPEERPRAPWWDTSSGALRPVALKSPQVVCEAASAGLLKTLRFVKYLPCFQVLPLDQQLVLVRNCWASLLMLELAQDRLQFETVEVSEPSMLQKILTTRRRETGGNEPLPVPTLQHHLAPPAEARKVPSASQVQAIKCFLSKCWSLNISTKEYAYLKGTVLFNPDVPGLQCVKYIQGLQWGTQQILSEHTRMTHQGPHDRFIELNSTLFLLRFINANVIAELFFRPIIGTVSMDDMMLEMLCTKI
ssDAF-12 act: S. stercoralis DAF-12 activation, primary screen; HEK293 ssDAF-12/GRIP1 lit1-tk-luc reporter, luminescence; % of 3 µM dafachronic acid response; activation, % at 6.8 µM; actives 1% (n = 370,000);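 active means activation above the mean over all tested compounds plus 3 SD, cut at about 0.9% in these data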
DAX1 inh-2: blocks DAX1 repression of SF-1 activated StAR promoter. HEK293T StAR-luciferase reporter, SF-1/DAX-1 repression relief. inhibition, % at 6.8 µM. actives 1.1% (n = 370,000);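 active means inhibition above the mean over all tested compounds plus 3 SD, cut at about 3.6% in these data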;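 further: higher inhibition means more luminescence from relief of DAX-1 repression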
Of the large screens only hits and unclear results are named; the others gave an inactive call.

Cc1ccccc1C(=O)N/N=C/c1ccccn1	hgDAF12 agonist 12.9, SMARCA2 act 10.4
COC(=O)c1ccccc1-c1ccc(C(c2c(C)[nH][nH]c2=O)c2c(C)[nH][nH]c2=O)o1	SMARCA2 act 7.9
O=C(O)[C@@H]1Cc2ccccc2N1	ssDAF-12 act 1.0
O=C1c2ccccc2C(=O)C1Cc1cccc2ccccc12	ssDAF-12 act 0.9
O=C(CCn1c(=O)oc2ccccc21)NCCN1CCc2ccccc2C1	none
CCOC(=O)c1sc(=S)n(-c2cc(F)ccc2F)c1N	none
C(=N\Nc1nc2ccccc2[nH]1)/c1ccc2c(c1)OCO2	DAX1 inh-1 8.0
C=CCn1c(SCC(=O)C(C)(C)C)nnc1-c1ccc(Cl)cc1	none (no result: DAX1 inh-1)
CC1=NN(C(N)=S)C(=O)C1N=Nc1ccc(Cl)cc1 (stereo unspecified)	hgDAF12 agonist 11
C[C@H](O)[C@@H]1CN2CCc3ccc(N4CCOCC4)cc3[C@@H]2C[C@@H]1N(C)C(=O)c1ccco1	none (no result: DAX1 inh-1)
COCCCNc1ccn2nc(-c3ccc(OCCN4CCOCC4)cc3)cc2n1	SMARCA2 act 7.9 (no result: DAX1 inh-1)
CC(C)CNC(=O)OCc1cn(Cc2cc(F)cc(F)c2)nn1	none (no result: DAX1 inh-1)
COc1ccc(NC(=O)NCCC2=CCCCC2)cc1	hgDAF12 agonist 12
O=[N+]([O-])c1cccc(-c2nc3ccc([N+](=O)[O-])cc3[nH]2)c1	none
CC(C)(C)c1ccc(NC(=O)C2=CC=CN3CCS(=O)(=O)N=C23)cc1	DAX1 inh-2 3.9
CCCc1cc(C(=O)Nc2cc(Cl)ccc2O)no1	hcDAF12 agonist 5.6, hgDAF12 agonist 11
CN(C)c1ccc(C(=O)NN2C(=O)c3ccccc3C2=O)cc1	hgDAF12 agonist 11
O=C(CN1CCCC1)Nc1ccc(-c2nc3cc(NC(=O)CN4CCCC4)ccc3o2)cc1	DAX1 inh-1 5.8
COCCN1Cc2cc(C(=O)OC)c3c(c2C1=O)c1cc(F)ccc1n3S(=O)(=O)c1cccc(C)c1	none (no result: DAX1 inh-1)
CC1CCN(c2c(NCc3ccc(C(=O)N4c5ccccc5CC4C)cc3)c(=O)c2=O)CC1 (stereo unspecified)	ssDAF-12 act 1.1
CSCCC(NC(=O)c1ccc(Cl)cc1)C(=O)OCC(=O)c1ccc[nH]1 (stereo unspecified)	none
O=C(N/N=C/c1ccc(O)cc1)c1csc2c1CCCC2	hgDAF12 agonist 11
COc1ccc(CN2CN3Cc4ccc(C)cc4C3CS2(=O)=O)cc1 (stereo unspecified)	none (no result: DAX1 inh-1)
Cc1oncc1C(=O)Nc1ccc(C(F)(F)F)cc1	DAX1 inh-2 4.3
CCN1C(=O)C(=CC=CN(C)c2ccccc2)SC1=S	DAX1 inh-1 4.7
O=C(CN1CCN(c2ccccc2)CC1)Nc1scc2c1c(=O)oc1ccccc12	DAX1 inh-1 4.7
Oc1ccc2ccccc2c1C=NNc1ccccn1	hcDAF12 agonist 6.0, ssDAF-12 act 2.0
COCCCn1c(=O)/c(=C/c2ccccc2OC(F)F)s/c1=C(\C#N)C(=O)NCCOC	none
CC1(C)Oc2ccc(C(=O)NCCCN3CCCC3)cc2NC1=O	none (no result: DAX1 inh-1)
COc1cccc(C(=O)C[n+]2ccccc2/C=N/O)c1	ssDAF-12 act 1.2
O=C(COCc1ccccc1)N1CC[C@H]2[C@H](CCCN2Cc2ccc(F)cc2)C1	none (no result: DAX1 inh-1)
Cc1nc2ccc(S(=O)(=O)NCC(=O)NCc3ccccc3Cl)cc2s1	none (no result: DAX1 inh-1)
Cc1ccc2nc(NC(=O)c3ccc(Cl)s3)sc2c1	DAX1 inh-1 9.8, DAX1 inh-2 4.0
CCCCOc1ccc(CC(=O)NCC(=O)O)cc1	DAX1 inh-1 4.9
CN(c1ccc(C(=O)NCCc2ccccc2)cc1)S(C)(=O)=O	DAX1 inh-2 4.4
N=c1oc2ccc(Cl)cc2cc1C(=O)Nc1ccc(F)cc1	DAX1 inh-1 5.5
CN(C)S(=O)(=O)c1ccc(C(=O)Nc2ccc3c(c2)CCC3)cc1	none
COC(=O)c1ccc2nc(-c3cccc(Br)c3)c(Cc3ccsc3)n2c1	DAX1 inh-2 3.8 (no result: DAX1 inh-1)
COc1ccc(N(CC(=O)NCCSc2ccccn2)S(C)(=O)=O)cc1	none
CCCC1CCC2(CC1)CCC2OC(=S)Nc1ccc(I)cc1 (stereo unspecified)	none (no result: SMARCA2 act, DAX1 inh-1, DAX1 inh-2)
COc1ccc(NC(=O)CSc2nnc(CNC(=O)COc3ccc(Cl)cc3)o2)cc1	hgDAF12 agonist 13.1
Cc1cc(C)c2c(n1)sc1c(=O)n(Cc3ccc(F)cc3)cnc12	DAX1 inh-1 4.5
Cc1ccc(-c2cc(-c3nnc(SCC(=O)Nc4ccccc4-c4ccccc4)n3N)[nH]n2)cc1	none (no result: DAX1 inh-1)
Cc1cc(Cl)ccc1NC(=S)NCc1ccccc1	none
CCNC(=O)NC(=O)C(C)Sc1nc2ccccc2c(=O)n1-c1cccnc1 (stereo unspecified)	none
COc1ccccc1C(=O)N/N=C(\C)c1ccc(NC(=O)Cc2ccccc2)cc1	none
COc1ccc(N2CCN(CCCNC(=O)CCc3ccc(F)cc3)CC2)cc1	none (no result: DAX1 inh-1)
CCOc1cc(/C=C(/C#N)c2nc3ccccc3[nH]2)ccc1Oc1ccc([N+](=O)[O-])cn1	hcDAF12 agonist 5.8
COC(=O)[C@]12C[C@H](CC(=O)NCc3ccc(C)o3)C(=O)N(Cc3cccc4ccccc34)C1=C[C@H](C(C)(C)C)O[C@@H]2C	none (no result: DAX1 inh-1)
Nc1ccc(OCc2ccccc2)cc1[N+](=O)[O-]	hgDAF12 agonist 11
CCc1ccc(/C(C)=N/NC(=O)c2c[nH]c3ccccc23)s1	hcDAF12 agonist 6.5, ssDAF-12 act 1.1
CC(C)NC(=O)N(C)C[C@@H]1OCc2cn(nn2)CCCC(=O)N([C@@H](C)CO)C[C@H]1C	none (no result: DAX1 inh-1)
Cc1c(C(=O)Nc2nc3ccccc3[nH]2)cccc1[N+](=O)[O-]	ssDAF-12 act 1.5
Cc1ccc(Cl)cc1N1CCN(C(=O)C2CCC(=O)N(C3CCCCCC3)C2)CC1 (stereo unspecified)	none
CC(=O)c1c(C)[nH]c(C(=O)Nc2ccccc2C)c1C	none (no result: SMARCA2 act, DAX1 inh-1, DAX1 inh-2)
Cc1cc(C)c2[nH]c(O)c(N=NC3=NC(=O)CS3)c2c1	DAX1 inh-1 4.3
COc1ccc(CCNC(=O)COC(=O)c2cc3ccccc3oc2=O)cc1OC	ssDAF-12 act 1.4
Cc1ccc([N+](=O)[O-])c2c1C(N1CCCCC1)C(C)(C)O2 (stereo unspecified)	none
CCOCC(=O)Nc1nc2ccc(OCC)cc2s1	hgDAF12 agonist 11
CC(C)CC(=O)NC(=S)Nc1cccc(NC(=O)c2ccccc2)c1	DAX1 inh-1 7.3
O=c1c2cc3cc(Cl)ccc3nc2ncn1CCc1ccc(O)cc1	none (no result: DAX1 inh-1)
O=C(NNC(=O)c1cc2cc(Br)ccc2oc1=O)c1ccc(O)cc1	ssDAF-12 act 2.5
Cn1nnc2cc(C(=O)Nc3ccccc3)ccc21	hgDAF12 agonist 10.8, ssDAF-12 act 0.9
C#CCNC(=O)C[C@@H]1C[C@@](CCC(=O)OCC)(C(=O)OCC)C2=CCCCN2C1=O	none (no result: DAX1 inh-1)
CC(C)=CC(=O)NCC1CCN(C(=O)C(=O)c2cc3ccccc3o2)CC1	none (no result: DAX1 inh-1)
CCOc1ccc(C(=O)NC2C(=O)N3C(C(=O)O)=C(COC(C)=O)CSC23)cc1OCC (stereo unspecified)	DAX1 inh-2 4.4
CCCCOc1ccc(C(=O)N/C(=C\c2ccc(OC)cc2)C(=O)OCc2ccco2)cc1	none
O=C(NCc1ccccc1)C(c1ccc(-c2ccccc2)cc1)n1c(=O)c(-c2ccco2)nc2ccccc21 (stereo unspecified)	ssDAF-12 act 1.3 (no result: DAX1 inh-1)
COc1ccccc1C(=O)N1CCC(Oc2cccnc2)CC1	none (no result: DAX1 inh-1)
